Consider two compounds from ChEMBL document CHEMBL1961873, “Compounds: GSK PKIS; Assays: Nanosyn kinase panel” (2012).

The structures appear in SMILES notation.

In experiment [1] the target is T1, Inhibitor of nuclear factor kappa-B kinase subunit epsilon (Homo sapiens) (UniProt Q14164).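 Also: reported values are averaged percent inhibition figures against human IKKε.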
T1 sequence (whole entry): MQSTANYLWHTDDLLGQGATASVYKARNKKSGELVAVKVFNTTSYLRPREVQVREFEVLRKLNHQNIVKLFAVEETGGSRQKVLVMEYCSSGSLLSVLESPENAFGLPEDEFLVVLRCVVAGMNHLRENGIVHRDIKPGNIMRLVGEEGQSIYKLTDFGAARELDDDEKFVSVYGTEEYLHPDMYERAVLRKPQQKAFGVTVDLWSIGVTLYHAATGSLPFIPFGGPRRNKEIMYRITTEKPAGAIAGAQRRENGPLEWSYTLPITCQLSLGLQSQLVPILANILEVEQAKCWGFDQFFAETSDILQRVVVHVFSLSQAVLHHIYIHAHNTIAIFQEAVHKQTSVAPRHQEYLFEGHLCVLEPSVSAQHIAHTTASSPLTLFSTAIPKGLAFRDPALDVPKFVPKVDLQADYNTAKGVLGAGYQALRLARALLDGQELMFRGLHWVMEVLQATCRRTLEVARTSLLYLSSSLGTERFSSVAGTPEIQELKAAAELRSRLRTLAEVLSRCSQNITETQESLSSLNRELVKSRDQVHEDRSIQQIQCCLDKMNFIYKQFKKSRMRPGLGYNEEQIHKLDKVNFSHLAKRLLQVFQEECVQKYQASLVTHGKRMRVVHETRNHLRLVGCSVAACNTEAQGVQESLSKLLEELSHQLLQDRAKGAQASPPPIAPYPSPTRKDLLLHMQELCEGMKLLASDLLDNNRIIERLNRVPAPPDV
Particulars: at 1 µM.

The target in experiment [2] is T2, Serine/threonine-protein kinase Nek1 (Homo sapiens) (UniProt Q96PY6).
T2 sequence (whole entry): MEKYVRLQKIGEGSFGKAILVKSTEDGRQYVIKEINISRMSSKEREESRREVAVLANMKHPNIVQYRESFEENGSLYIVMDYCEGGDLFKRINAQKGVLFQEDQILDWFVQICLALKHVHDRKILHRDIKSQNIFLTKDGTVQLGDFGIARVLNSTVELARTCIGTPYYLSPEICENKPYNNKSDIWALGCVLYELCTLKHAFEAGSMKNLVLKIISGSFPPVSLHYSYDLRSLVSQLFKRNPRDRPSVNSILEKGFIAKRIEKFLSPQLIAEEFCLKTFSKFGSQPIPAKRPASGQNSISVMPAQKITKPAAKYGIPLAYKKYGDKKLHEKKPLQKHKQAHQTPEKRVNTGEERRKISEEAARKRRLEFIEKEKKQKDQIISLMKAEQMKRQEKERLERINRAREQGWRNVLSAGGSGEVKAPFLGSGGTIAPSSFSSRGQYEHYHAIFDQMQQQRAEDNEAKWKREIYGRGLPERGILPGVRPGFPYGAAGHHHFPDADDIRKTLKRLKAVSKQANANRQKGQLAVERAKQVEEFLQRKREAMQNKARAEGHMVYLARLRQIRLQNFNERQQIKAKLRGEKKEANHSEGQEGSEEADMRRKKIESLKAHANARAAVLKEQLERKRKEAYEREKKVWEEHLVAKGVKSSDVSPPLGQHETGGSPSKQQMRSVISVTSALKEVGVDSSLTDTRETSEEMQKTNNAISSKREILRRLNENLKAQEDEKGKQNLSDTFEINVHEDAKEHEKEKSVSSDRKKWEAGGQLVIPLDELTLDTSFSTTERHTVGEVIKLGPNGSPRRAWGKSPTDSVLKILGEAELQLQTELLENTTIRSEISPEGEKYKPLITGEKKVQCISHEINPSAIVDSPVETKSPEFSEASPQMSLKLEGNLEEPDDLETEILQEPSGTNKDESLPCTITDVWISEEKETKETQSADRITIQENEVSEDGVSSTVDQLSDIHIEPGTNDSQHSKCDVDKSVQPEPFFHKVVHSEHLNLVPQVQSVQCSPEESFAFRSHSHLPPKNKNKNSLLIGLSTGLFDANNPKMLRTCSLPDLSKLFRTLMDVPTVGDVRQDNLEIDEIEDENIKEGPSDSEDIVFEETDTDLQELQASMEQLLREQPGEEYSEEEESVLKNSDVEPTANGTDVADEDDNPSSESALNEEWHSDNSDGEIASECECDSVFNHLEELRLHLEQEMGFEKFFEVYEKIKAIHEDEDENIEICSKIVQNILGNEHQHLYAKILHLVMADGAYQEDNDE
Particulars: at 0.1 µM.

The target in experiment [3] is T2, Serine/threonine-protein kinase Nek1 (Homo sapiens). Particulars: at 1 µM.
Experiment [4] concerns the target T3, Serine/threonine-protein kinase Nek2 (Homo sapiens) (UniProt P51955).
T3 sequence (whole entry): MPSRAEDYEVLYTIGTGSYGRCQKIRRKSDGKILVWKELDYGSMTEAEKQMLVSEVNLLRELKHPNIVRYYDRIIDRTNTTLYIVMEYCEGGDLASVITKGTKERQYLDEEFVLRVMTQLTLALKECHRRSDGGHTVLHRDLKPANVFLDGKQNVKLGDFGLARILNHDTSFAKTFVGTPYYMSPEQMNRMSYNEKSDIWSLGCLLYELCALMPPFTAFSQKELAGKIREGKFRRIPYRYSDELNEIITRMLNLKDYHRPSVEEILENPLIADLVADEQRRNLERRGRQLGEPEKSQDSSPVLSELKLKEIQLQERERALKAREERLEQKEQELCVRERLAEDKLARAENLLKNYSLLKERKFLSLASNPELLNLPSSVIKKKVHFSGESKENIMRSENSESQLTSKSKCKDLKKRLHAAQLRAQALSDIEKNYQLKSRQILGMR
Particulars: at 0.1 µM.

In experiment [5] the target is T3, Serine/threonine-protein kinase Nek2 (Homo sapiens). Particulars: at 1 µM.
In experiment [6] the target is Serine/threonine-protein kinase Nek6 (Homo sapiens) (UniProt Q9HC98). Particulars: at 0.1 µM.
Serine/threonine-protein kinase Nek6 (Homo sapiens), sequence (Q9HC98 whole entry): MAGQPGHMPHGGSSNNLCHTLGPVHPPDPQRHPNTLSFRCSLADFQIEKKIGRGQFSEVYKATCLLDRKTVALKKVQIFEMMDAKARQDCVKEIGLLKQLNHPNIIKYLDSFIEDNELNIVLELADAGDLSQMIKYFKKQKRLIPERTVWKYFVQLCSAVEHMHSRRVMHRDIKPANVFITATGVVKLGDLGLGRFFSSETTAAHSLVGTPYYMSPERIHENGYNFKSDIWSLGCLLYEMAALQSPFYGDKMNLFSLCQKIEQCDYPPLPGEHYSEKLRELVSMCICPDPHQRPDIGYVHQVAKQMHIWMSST
The target is the same in experiment [7]. Particulars: at 1 µM.
In experiment [8] the target is Serine/threonine-protein kinase Nek7 (Homo sapiens) (UniProt Q8TDX7). Particulars: at 0.1 µM.
Serine/threonine-protein kinase Nek7 (Homo sapiens), sequence (Q8TDX7 whole entry, looked up): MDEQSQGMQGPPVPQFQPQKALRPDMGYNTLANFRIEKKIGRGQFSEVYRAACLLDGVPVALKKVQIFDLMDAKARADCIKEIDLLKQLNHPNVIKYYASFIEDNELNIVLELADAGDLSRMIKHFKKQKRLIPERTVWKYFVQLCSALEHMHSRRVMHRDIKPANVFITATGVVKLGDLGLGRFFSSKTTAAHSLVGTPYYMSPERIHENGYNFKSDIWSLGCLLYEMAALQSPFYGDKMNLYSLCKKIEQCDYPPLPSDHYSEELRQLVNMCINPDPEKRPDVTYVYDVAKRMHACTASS
For experiment [9] the target is unchanged. Particulars: at 1 µM.
Experiment [10] has as its target T4, Serine/threonine-protein kinase Nek9 (Homo sapiens) (UniProt Q8TD19).
T4 sequence (whole entry): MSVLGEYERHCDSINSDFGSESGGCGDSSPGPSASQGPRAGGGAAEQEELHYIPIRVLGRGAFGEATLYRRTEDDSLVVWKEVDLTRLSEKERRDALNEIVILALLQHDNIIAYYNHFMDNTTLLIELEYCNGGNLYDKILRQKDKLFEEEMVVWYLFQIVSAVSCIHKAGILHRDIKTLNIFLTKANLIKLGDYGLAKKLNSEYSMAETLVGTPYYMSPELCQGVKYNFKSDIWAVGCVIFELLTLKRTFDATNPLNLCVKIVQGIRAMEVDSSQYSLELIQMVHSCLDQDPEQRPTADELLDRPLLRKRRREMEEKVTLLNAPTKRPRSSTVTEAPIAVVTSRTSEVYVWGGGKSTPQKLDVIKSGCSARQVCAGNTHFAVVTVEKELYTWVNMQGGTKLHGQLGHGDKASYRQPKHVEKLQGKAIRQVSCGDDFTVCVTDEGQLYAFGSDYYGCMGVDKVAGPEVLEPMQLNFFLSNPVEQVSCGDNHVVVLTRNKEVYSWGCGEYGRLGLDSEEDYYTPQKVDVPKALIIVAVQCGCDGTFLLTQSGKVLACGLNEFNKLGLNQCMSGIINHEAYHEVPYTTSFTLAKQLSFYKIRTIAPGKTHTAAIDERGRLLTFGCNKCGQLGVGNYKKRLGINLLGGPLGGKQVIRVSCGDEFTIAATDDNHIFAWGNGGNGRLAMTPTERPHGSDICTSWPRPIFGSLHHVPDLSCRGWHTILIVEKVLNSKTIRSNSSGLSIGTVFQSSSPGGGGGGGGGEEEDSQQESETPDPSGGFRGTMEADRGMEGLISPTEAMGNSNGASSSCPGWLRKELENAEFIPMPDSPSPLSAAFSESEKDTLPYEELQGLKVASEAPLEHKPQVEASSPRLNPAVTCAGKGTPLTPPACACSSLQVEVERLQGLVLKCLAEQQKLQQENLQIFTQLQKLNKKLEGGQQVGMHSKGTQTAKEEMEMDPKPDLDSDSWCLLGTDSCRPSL
Particulars: at 0.1 µM.

In experiment [11] the target is T4, Serine/threonine-protein kinase Nek9 (Homo sapiens). Particulars: at 1 µM.
Experiment [12] deals with Serine/threonine-protein kinase PLK1 (Homo sapiens) (UniProt P53350). Particulars: at 0.1 µM.
Serine/threonine-protein kinase PLK1 (Homo sapiens), sequence (P53350 whole entry): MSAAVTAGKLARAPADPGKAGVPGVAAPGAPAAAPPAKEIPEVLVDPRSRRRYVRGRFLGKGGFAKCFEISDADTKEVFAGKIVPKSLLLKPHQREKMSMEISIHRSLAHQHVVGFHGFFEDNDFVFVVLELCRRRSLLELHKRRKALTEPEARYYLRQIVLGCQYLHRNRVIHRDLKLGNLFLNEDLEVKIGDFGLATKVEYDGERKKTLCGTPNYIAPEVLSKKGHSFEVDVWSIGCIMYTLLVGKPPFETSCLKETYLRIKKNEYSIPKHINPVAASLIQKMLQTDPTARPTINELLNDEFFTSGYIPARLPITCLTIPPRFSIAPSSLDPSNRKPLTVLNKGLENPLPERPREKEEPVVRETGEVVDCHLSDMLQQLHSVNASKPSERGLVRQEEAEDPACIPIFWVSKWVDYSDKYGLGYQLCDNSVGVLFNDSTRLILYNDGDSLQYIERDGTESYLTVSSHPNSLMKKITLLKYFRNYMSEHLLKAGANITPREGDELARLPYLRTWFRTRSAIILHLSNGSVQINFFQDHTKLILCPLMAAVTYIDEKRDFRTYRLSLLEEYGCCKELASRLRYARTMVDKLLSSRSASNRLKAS
Experiment [13] shares this target. Particulars: at 1 µM.
Experiment [14] addresses T5, Dual specificity protein kinase TTK (Homo sapiens) (UniProt P33981).
T5 sequence (whole entry): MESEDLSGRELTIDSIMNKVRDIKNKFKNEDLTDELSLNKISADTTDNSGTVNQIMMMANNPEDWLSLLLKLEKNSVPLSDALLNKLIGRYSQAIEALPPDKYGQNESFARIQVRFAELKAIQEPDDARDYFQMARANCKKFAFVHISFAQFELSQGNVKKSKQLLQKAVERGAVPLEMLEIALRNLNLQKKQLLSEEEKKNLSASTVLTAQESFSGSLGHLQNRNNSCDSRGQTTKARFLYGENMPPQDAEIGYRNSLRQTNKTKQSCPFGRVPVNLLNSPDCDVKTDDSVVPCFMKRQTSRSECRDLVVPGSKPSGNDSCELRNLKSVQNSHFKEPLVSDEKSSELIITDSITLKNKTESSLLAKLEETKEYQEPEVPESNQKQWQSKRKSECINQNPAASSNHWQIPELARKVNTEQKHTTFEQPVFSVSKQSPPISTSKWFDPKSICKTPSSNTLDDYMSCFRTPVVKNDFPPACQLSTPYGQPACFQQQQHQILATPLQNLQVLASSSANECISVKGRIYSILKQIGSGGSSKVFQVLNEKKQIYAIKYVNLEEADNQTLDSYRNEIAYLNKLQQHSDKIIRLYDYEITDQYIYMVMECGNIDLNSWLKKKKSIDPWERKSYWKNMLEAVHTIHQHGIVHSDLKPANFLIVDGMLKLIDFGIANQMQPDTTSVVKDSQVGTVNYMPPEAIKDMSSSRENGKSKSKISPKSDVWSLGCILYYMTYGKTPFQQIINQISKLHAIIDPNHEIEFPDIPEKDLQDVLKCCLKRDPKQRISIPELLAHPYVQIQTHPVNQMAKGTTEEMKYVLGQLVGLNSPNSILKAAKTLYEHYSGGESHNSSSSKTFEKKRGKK
Particulars: at 0.1 µM.

Experiment [15] concerns T6, Receptor-type tyrosine-protein kinase FLT3 (Homo sapiens), P36888 [D835Y].
T6 sequence (whole entry): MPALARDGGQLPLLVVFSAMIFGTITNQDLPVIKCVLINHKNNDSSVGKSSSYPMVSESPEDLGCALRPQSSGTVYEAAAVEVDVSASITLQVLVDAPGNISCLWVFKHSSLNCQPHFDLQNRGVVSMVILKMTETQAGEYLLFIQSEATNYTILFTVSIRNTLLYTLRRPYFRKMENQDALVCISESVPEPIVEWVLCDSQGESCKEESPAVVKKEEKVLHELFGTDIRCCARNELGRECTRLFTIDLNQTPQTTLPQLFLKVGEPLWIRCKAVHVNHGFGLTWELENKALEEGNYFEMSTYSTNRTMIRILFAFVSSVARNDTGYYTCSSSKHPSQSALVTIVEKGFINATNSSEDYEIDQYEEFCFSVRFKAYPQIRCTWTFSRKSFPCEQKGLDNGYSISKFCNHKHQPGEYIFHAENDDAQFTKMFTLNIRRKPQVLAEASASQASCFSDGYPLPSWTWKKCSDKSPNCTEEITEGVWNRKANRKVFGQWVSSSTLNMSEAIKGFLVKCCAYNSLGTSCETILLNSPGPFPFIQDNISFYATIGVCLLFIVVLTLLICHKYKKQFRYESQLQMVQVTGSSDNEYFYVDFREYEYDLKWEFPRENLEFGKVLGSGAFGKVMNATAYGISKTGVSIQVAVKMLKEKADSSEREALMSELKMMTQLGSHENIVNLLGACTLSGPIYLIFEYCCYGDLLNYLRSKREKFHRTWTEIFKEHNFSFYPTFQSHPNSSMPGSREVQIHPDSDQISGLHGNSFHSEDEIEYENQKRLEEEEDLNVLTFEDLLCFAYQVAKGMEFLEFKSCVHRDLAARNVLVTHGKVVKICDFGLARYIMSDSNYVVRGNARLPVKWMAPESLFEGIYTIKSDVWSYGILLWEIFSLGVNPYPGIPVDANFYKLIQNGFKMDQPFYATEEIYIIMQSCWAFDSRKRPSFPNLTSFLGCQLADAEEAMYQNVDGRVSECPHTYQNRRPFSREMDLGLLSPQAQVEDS
Particulars: at 1 µM.

Experiment [16] concerns the target Vascular endothelial growth factor receptor 3 (Homo sapiens) (UniProt P35916). Particulars: at 0.1 µM.
Experiment [17] has the same target. Particulars: at 1 µM.
For experiment [18], the target named is Macrophage colony-stimulating factor 1 receptor (Homo sapiens) (UniProt P07333). Particulars: at 0.1 µM.
Macrophage colony-stimulating factor 1 receptor (Homo sapiens), sequence (P07333 whole entry): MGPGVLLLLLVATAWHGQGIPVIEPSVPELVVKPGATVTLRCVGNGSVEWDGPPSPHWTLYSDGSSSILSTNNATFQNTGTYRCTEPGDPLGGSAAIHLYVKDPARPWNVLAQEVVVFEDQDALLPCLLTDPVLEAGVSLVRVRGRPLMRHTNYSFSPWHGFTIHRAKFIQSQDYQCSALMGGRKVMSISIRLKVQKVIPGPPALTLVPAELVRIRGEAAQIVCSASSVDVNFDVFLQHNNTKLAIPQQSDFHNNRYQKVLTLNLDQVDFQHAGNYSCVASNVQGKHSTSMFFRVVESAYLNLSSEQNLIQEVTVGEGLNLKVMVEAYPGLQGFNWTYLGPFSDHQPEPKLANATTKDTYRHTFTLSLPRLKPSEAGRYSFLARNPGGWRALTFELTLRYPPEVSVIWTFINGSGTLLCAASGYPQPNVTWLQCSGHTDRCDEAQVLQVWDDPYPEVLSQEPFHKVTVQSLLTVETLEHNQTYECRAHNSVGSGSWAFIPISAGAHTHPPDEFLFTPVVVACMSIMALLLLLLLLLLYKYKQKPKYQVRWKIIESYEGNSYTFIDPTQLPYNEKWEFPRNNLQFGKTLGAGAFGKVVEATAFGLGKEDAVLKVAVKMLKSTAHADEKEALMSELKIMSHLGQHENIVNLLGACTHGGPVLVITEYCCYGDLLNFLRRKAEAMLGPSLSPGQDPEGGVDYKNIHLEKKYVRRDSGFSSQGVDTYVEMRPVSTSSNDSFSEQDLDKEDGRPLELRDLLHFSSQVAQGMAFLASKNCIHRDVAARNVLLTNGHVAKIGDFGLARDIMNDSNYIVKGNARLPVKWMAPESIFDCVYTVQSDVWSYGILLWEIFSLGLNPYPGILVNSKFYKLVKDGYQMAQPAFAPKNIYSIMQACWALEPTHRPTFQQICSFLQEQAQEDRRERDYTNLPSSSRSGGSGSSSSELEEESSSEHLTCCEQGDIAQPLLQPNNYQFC
Experiment [19] shares this target. Particulars: at 1 µM.
Experiment [20] concerns the target Tyrosine-protein kinase Fyn (Homo sapiens) (UniProt P06241). Particulars: at 0.1 µM.

Vascular endothelial growth factor receptor 3 (Homo sapiens), sequence (P35916 whole entry): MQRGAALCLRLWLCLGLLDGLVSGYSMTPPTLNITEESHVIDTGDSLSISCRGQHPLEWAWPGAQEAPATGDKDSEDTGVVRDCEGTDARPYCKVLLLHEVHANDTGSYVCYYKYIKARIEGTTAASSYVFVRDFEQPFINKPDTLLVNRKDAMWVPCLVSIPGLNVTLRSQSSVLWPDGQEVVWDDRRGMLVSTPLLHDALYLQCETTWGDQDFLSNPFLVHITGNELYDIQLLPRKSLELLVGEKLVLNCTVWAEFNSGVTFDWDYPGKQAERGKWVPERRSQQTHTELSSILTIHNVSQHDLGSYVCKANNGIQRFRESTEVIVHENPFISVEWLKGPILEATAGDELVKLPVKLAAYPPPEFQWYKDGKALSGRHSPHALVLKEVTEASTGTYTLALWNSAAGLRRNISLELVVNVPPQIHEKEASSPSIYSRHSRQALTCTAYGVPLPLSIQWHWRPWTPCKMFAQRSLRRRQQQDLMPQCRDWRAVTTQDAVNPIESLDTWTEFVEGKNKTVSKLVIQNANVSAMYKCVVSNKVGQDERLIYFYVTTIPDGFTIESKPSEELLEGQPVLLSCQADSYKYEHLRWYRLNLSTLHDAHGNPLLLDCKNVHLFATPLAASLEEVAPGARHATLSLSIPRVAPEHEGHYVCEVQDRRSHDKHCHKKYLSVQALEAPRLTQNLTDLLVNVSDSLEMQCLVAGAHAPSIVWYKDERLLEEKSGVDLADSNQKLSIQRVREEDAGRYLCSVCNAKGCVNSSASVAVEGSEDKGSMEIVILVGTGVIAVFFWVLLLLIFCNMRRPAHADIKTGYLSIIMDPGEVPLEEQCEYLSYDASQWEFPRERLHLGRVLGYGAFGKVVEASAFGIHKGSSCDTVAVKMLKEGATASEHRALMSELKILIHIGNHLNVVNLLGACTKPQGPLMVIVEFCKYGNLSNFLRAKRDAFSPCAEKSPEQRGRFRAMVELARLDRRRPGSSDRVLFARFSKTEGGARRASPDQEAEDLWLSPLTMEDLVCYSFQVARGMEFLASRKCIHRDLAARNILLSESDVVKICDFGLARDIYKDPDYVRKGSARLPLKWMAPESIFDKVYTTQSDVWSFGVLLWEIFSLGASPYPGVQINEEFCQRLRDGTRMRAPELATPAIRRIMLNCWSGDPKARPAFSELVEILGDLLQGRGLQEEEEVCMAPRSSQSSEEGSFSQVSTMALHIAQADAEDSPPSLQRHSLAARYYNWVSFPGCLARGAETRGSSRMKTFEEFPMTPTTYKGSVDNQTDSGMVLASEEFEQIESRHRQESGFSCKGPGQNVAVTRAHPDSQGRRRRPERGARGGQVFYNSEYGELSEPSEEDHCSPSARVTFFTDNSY
Tyrosine-protein kinase Fyn (Homo sapiens), sequence (P06241 2-537 limits assumed): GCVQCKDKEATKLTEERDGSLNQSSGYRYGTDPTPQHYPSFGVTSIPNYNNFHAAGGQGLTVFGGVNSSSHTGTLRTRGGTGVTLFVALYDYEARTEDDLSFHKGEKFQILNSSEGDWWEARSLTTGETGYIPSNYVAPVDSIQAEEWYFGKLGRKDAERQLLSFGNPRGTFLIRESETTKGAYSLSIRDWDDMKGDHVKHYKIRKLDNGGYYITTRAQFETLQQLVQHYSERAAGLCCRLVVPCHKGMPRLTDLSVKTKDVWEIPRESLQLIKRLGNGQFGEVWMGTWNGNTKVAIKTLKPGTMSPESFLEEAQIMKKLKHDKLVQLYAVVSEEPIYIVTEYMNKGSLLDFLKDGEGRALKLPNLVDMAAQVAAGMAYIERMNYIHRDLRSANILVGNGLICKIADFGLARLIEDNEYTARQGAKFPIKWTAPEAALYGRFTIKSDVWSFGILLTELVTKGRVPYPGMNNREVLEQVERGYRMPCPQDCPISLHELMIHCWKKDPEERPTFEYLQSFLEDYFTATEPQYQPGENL

What is called inhibition is the drop in the measured response relative to a control, in per cent. `COC(=O)c1cncc(/C=C/c2c(C)cc(O)cc2C)c1`: the inhibition in experiment [1] was found to be 8.63%; in experiment [2], 1.51%; in experiment [3] it was 3.23%; in experiment [4], 4.54%; in experiment [5], 3.91%; in [6] it was 0.94%. Besides, the inhibition in [7] came out at 4.21%; in experiment [8], 2.47%; in experiment [9], 1.56%; in experiment [10] it was 2.09%; in experiment [11] it was 3.89%; in experiment [12], 1.89%. The inhibition in experiment [13] was 1.85%; in experiment [14] it was 6.05%; in [15], 1.33%; in experiment [16] it was 4.3%; in experiment [17], 2.63%; in experiment [18] it was 6.96%. In addition, the inhibition in experiment [19] stood at 37.7%; in experiment [20] it was 3.73%.
Consider `NC(=O)c1cccc(Nc2nccc(Nc3cccc(F)c3)n2)c1`, for which the inhibition in experiment [1] was found to be 3.29%; in experiment [2] it was 2.58%; in experiment [3], 5.37%; in [4], 3.22%; in [5], 1.09%; in [6] it was 0.35%. The inhibition in experiment [7] was determined as 0.89%; in [8] it was 2.07%; in experiment [9], 1.47%; in experiment [10] it was 8.72%; in [11] it was 11%; in [12], 2.05%. Moreover, the inhibition came out at 6.07% in [13]; 2.31% in experiment [14]; 21.2% in [15]; 1.81% in experiment [16]; 30.6% in [17]; 22.1% in [18]. Moreover, the values for the inhibition in experiment [19] and in experiment [20] were 62.5% and 7.98%, respectively.
